Screening data (PubChem)
This is a sample that favours compounds with a hit; in the whole collection about 2.8% have one here.
PI5P4K alpha inh – blocks human PI5P4K alpha kinase activity. 330,000 compounds, 1.2% hits. P48426. max response, %. PI5P4Kalpha enzyme, ADP-Glo luminescence, 60 min; active compounds read low; active = max response of -50% or lower; inconclusive = between -30% and -50%; inactive = -30% or higher; also: value at the top dose of about 77 µM; % is scaled to controls: 0 for no effect and ±100 for the full control effect
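Luminescence from ADP-Glo served as readout of PI5P4Kalpha activity in a qHTS format. Reaction: enzyme, substrate, compound, ATP at 5 microM final, 60 min at RT.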
Pol eta inh – inhibitors of human DNA polymerase eta; Q9Y253; recombinant Pol eta, fluorescent DNA replication assay; Potency, µM (doses to about 114 µM), for the others: at the highest dose activity change, negative = inhibition, actives largely listed as inhibitors; 390,000 compounds, 1.2% hits; also: potency is read from the fitted curve at half-maximal effect; % is scaled to controls: 0 for no effect and ±100 for the full control effect
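Pol eta at 10 nM preincubated with compounds 15 min at room temperature; reaction started with fluorescent substrate (50 nM final) and read kinetically at 0 and 10 min.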
Pol iota inh – blocks human DNA polymerase iota activity. Potency, µM (series often up to 115 µM), for inactives: at the top dose activity, negative = inhibition, usual class: inhibitors. 390,000 compounds, 1% hits. Q9UNA4. Pol iota fluorescent replication assay, 10 min; also: potency is read from the fitted curve at half-maximal effect
Target sequence (Q9UNA4 whole entry, looked up): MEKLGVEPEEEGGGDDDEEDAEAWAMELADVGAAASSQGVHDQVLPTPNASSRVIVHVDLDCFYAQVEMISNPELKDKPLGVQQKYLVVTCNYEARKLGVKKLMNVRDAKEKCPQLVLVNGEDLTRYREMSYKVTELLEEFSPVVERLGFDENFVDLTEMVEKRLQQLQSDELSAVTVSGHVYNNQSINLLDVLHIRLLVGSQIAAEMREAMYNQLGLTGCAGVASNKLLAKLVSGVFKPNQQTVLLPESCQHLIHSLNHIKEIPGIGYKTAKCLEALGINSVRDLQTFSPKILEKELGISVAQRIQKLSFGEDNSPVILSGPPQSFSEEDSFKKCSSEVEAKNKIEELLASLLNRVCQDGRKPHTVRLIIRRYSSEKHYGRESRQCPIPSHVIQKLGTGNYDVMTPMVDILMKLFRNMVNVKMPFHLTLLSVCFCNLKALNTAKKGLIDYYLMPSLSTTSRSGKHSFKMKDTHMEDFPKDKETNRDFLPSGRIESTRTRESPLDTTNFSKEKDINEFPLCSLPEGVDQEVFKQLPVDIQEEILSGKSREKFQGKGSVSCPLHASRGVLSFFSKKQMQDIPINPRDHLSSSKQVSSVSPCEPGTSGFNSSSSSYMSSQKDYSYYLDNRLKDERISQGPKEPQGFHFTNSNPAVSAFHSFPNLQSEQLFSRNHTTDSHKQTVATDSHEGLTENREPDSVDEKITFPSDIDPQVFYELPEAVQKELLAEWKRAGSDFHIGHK
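Pol iota at 10 nM preincubated 15 min with compounds at room temperature; reaction started with fluorescent substrate, 50 nM final. Fluorescence read kinetically at 0 and 10 min; buffer-only wells as negative control.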
WRN helicase inh – WRN helicase (human) inhibition | WRN helicase unwinding, fluorescent forked duplex, kinetic | 360,000 compounds, 0.46% hits | Q14191 | Potency, µM (series often up to 114 µM), for the others: top-dose activity change, negative = inhibition, hits mostly inhibitors | AID 651768; also: potency is read from the fitted curve at half-maximal effect; % is scaled to controls: 0 for no effect and ±100 for the full control effect; nearly all actives have a fitted effect of over 55% in size
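WRN at 20 nM final preincubated with compound 15 min at room temperature; reaction started with 100 nM fluorophore/quencher forked duplex oligonucleotide and 2 mM ATP final. Unwinding followed kinetically by red fluorescence (ex 525, em 598 nm).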
POLB inh – inhibitors of human DNA polymerase beta | 340,000 compounds, 1.3% hits | Potency, µM (titrated, usually from 114 µM), for the others: at the highest dose activity change, negative = inhibition, hits mostly inhibitors | P06746 | Pol beta primer extension/strand displacement, fluorescence kinetic; also: potency is read from the fitted curve at half-maximal effect; % is scaled to controls: 0 for no effect and ±100 for the full control effect
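Pol beta (10 nM) and compounds were preincubated 15 min at room temperature, then 50 nM substrate (final) started primer extension/strand displacement. Reads were taken at 0 and 10 min; concentration-response data were fitted to a four-parameter Hill equation.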
Pol kappa inh – blocks human DNA polymerase kappa activity. Q9UBT6. purified Pol kappa, fluorescent DNA synthesis assay, 10 min. Potency, µM (top dose mostly 107 µM), without a hit: at the top dose activity, negative = inhibition, hits mostly inhibitors. 400,000 compounds, 0.53% hits; also: potency is read from the fitted curve at half-maximal effect; % is scaled to controls: 0 for no effect and ±100 for the full control effect
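Enzyme at 10 nM met test compounds for 15 min at room temperature. Substrate addition (50 nM final) began the reaction, which was monitored by fluorescence at 0 and 10 min.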
An asterisk follows results filed as active; ? = inconclusive; nt = no result shown; [ ] = another dose, or the depositor's remark. Unless noted, calls follow the shape of the dose curve; as a rule, active = well fitted curve in the direction sought with a large enough effect; inconclusive = small, poorly fitted or top-dose-only effect, or another doubt; inactive = no such curve, though single readings can be large; an effect the other way counts as inactive or inconclusive.

SMILES	PI5P4K alpha inh	Pol eta inh	Pol iota inh	WRN helicase inh	POLB inh	Pol kappa inh
O=C(N/N=C/c1c(O)n(-c2ccccc2)c(=O)[nH]c1=O)c1ccncc1	-27	-11%	22%	-34%	-21%	-1%
C[C@]12CC[C@H]3[C@@H](CCC4=CC(=O)CC[C@@H]43)[C@@H]1CC[C@@H]2O	-5	-15%	15%	8%	nt	0%
Cc1cc(N2CCCCC2)ccc1C=C1C(=O)N(C)C(=S)N(C)C1=O	-60*	?	-6%	-36%[57.1 µM]	-14%	-10%
O=c1cc(-c2ccc(O)cc2)oc2c(C3O[C@H](CO)[C@@H](O)[C@H](O)[C@H]3O)c(O)cc(O)c12 (stereo not given in full)	-73*	?	?	-11%	nt	?
[Cl-].[Cl-].[Hg+2]	nt	nt	nt	nt	nt	-29%[60.1 µM]
CCC(C)N1C(=O)/C(=C\c2cc3c4c(c2)CCCN4CCC3)C(=O)NC1=S (stereo not given)	?	?	?	?	45µM*	-34%
C[N+]1(C)[C@@H]2CC[C@H]1CC(OC(=O)[C@@H](CO)c1ccccc1)C2 (stereo not given in full)	-58*	5%	?	-11%	28%	-2%
COc1ccccc1CNC(=O)CCNS(=O)(=O)c1ccc2c(c1)oc(=O)n2C	-3	-4%	11%	4%	41%	-2%
CC1CCN(C(CC(=O)c2ccccc2)C(=O)c2ccccc2)CC1 (stereo not given)	?	-16%	?	7.9µM*	nt	-5%
O=C1NC(=O)N(Cc2ccc(F)cc2)C(=O)/C1=C/c1cccs1	-56*	?	?	40µM*	89µM*	-13%
O=C(/C=C/c1c[nH]c2ccccc12)c1c(O)n(CCc2ccccc2)c(=O)[nH]c1=O	-56*	-12%	10%	-11%	3%	-11%
C=C1CC[C@H](O)C/C1=C/C=C1\CCC[C@]2(C)[C@H]1CC[C@H]2[C@@H](C)CCCC(C)C	nt	nt	nt	nt	nt	-9%[12 µM]
O=C1C=CC(=O)C=C1	-9	?	?	6%	?	-6%[60.1 µM]
CN(C)c1c([N+](=O)[O-])cc(N2C(=O)C=CC2=O)cc1[N+](=O)[O-]	-86*	-17%	?	35µM*	nt	-37%
CSc1ncc(/C=C2/C(=O)NC(=O)N(c3ccc(C(C)C)cc3)C2=O)cn1	?	-6%	4%	50µM*	-14%	-1%
CCOC(=O)c1cc(-c2ccccc2)n(CCCC(=O)Nc2ccc(C)c(C)c2)c1C	nt	-1%	?	nt	?	-4%[60.1 µM]
Cc1cc(N2CCCCC2)nc2ccc(NC(=O)/C=C/c3ccc(OC(C)C)cc3)cc12	nt	-16%	12%	nt	30%	-2%
COc1ccc2c(c1OC)CN1CCc3cc4c(cc3[C@H]1C2)OCO4	7	-22%	-3%	2%	nt	-5%
N#Cc1c(/N=C/c2c(O)n(Cc3ccco3)c(=O)[nH]c2=O)sc2c1CCCC2	nt	14µM*	10µM*	56µM*	32µM*	22µM*
CCN1C(=O)/C(=C\c2ccc([N+](=O)[O-])s2)C(=O)NC1=S	nt	nt	nt	nt	4.5µM*	nt
CC1(C)OC(c2ccccc2)=C/C(=C/C=C2C(=O)NC(=O)NC2=O)O1	-23	?	?	?	14µM*	-32%
O=C(COc1ccc(Br)cc1)N1CCN(C2CCCC2)CC1	-6	-8%	10%	-10%[57.1 µM]	-3%	-7%
CCCCC(=O)N/N=C/c1c(O)n(CCc2ccccc2)c(=O)[nH]c1=O	-58*	-5%	27%	1%	-30%	-1%
O=C(N/N=C/c1c(O)n(CCC2=CCCCC2)c(=S)[nH]c1=O)c1ccccc1	-59*	-20%	-1%	-20%	-24%	-12%
CCOC(=O)C1=Nc2ccccc2/C1=C\c1c(O)n(C)c(=O)n(C)c1=O	-64*	2%	?	-11%	8%	0%
SMILES	PI5P4K alpha inh	Pol eta inh	Pol iota inh	WRN helicase inh	POLB inh	Pol kappa inh
O=C(N/N=C\C1C(=O)NC(=S)N(c2ccccc2)C1=O)c1ccc(O)cc1 (stereo not given)	-57*	1%	35%	3%	-2%	-15%
CCOC(=O)c1c(-n2c(C)cc(/C=C3\C(=O)NC(=O)N(C)C3=O)c2C)sc2c1CCCC2	nt	79µM*	14µM*	-4%	16%	-10%
CN1C(=O)NC(=O)/C(=C\C=C\c2ccccc2[N+](=O)[O-])C1=O	?	?	14µM*	-1%	-1%	-11%
CCOc1ccc(NC(=O)c2c(O)[nH]c(=O)[nH]c2=O)cc1	7	-14%	19%	0%	nt	6%
CN1CCN(c2ccc(/C=C3\C(=O)NC(=S)N(c4cccc(Br)c4)C3=O)o2)CC1	?	?	?	?	-5%	-17%
O=C(CSc1nnc(NC(=O)c2ccccc2[N+](=O)[O-])s1)NCc1ccco1	-10	?	?	-17%	-10%	-25%
CC(C)CCNC(=O)CNC(=O)[C@@H](C)NC(=O)[C@@H](N)Cc1ccc(O)cc1	nt	nt	nt	nt	nt	7%[60.1 µM]
CN1C(=O)/C(=C/c2ccc(N3CCCCCC3)o2)C(=O)NC1=S	-14	?	?	-19%	-17%	-15%
Cc1ccc(N2C(=O)NC(=O)/C(=C/c3ccc(OC(=O)c4cccs4)cc3)C2=O)cc1	nt	-8%	-15%	50µM*	21%	-5%
O=C(c1ccccc1)c1ccc2nc(N3CCN(c4ccc(F)cc4)CC3)c3nncn3c2c1	nt	-8%	0%	nt	35%	1%
O=C(Nc1ccc(Cl)c(Cl)c1)c1ccco1	7	-25%	146%	-25%	5%	-12%
O=C(CO)[C@@H](O)C(O)[C@@H](O)CO (stereo not given in full)	nt	nt	nt	nt	nt	14%[60.1 µM]
COC(=O)c1ccccc1N=Cc1c(O)[nH]c(=O)[nH]c1=O	3	-16%	-22%	7%	2%	6%
